Source: PubChem BioAssay
In the library only some 11% were active in any assay of this set; here they are far more common.
IMPase Li inh – qHTS Assay for Identifying the Cell-Membrane Permeable IMPase Inhibitors: Potentiation with Lithium; CHO-M1 cells, IP1 TR-FRET (IP-One), carbachol + lithium; Potency, µM (doses to about 59.4 µM), most hits filed as inhibitors; 210,000 compounds, 0.35% hits; AID 1457, 2008; active = well fitted inhibition curve with a large enough effect; inconclusive = small, poorly fitted or top-dose-only effect; inactive = no such curve, though single readings can be large or run the other way;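 also: IP1 builds up when IMPase is blocked and the TR-FRET signal falls; nearly all actives have a fitted effect of over 50% in size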
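Lithium-sensitised IP1 accumulation assay; M1-expressing CHO cells treated 30 min at 37C with compound. Competitive antibody detection by time-resolved FRET followed a 10 min room-temperature lysis step.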
IMPase inh – qHTS Assay for Identifying the Cell-Membrane Permeable IMPase Inhibitors; Inositol monophosphatase 1 (Rattus norvegicus), P97697; CHO-M1 cells, IP1 accumulation, HTRF TR-FRET ratio; inhibition (IP1 accumulation), % at 46.1 µM; 120,000 tested, under 10 active; active = well fitted curve in the direction sought with a large enough effect in the signal ratio, not every such curve was filed as active; inconclusive = small, poorly fitted or top-dose-only effect, or a change in a side signal; inactive = no such curve, though single readings can be large or run the other way; the % refers to the signal ratio;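 also: cells stimulated with carbachol in lithium chloride buffer; higher means more IMPase inhibition seen as more IP1 and lower FRET ratio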
Target sequence (P97697 whole entry, looked up): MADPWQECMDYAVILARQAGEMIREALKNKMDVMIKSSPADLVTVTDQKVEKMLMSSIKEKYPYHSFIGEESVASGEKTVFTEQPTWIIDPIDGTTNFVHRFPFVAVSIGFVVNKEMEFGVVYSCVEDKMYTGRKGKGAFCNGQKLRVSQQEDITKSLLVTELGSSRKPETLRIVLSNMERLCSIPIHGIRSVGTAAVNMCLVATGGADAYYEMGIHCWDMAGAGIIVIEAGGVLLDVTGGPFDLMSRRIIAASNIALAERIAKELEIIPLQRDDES
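In this qHTS, compounds (final up to 46 uM) act on CHO-M1 cells that are then activated through the M1 receptor with carbachol, in pH 7.4 buffer containing 50 mM LiCl, for 30 min. IP1 accumulation is quantified by the IP-One immunoassay.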
HPGD inh – qHTS Assay for Inhibitors of HPGD (15-Hydroxyprostaglandin Dehydrogenase); purified HPGD, NADH fluorescence kinetic, PGE2 substrate; 15-hydroxyprostaglandin dehydrogenase [NAD(+)] (Homo sapiens), P15428; 150,000 compounds, 4.3% hits; Potency, µM, usual class: inhibitors; AID 894, 2007
Target sequence (P15428 whole entry, looked up): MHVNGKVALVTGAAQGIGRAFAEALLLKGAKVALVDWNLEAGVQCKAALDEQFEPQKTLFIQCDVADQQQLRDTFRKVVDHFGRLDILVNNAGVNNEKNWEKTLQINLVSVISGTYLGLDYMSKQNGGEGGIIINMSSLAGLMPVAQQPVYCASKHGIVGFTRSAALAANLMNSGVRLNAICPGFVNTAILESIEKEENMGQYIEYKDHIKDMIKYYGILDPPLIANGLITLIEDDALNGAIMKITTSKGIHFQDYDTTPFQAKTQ
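20 nM HPGD preincubated 15 min at room temperature with compound in 50 mM Tris-HCl pH 8, 0.01% Tween 20. Started with 1 mM NAD+ and 30 uM prostaglandin E2; NADH fluorescence (360/450 nm) read 5 times over 30-s intervals, last minus first.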
PNC assembly inh – High Content Assay for Compounds that inhibit the Assembly of the Perinucleolar Compartment; 140,000 compounds, 3.1% hits; activity change (PNC), negative = inhibition, % at 10 µM; AID 2417, 2010; PC3M PTB-GFP, PNC prevalence imaging, 16 h; active compounds read low;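 active = readout at or below -70, meaning at least 70% loss of cells showing the perinucleolar compartment, a nuclear body marking cancer cells; inconclusive = readout between -30 and a set limit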
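Read-out is percentage of cells bearing a perinucleolar compartment, from automated 20x imaging of fixed, Hoechst-stained PC3M PTB-GFP cells. Cells were seeded 4 h, then exposed 16 h to compound (23 nl of library stock) in duplicate plates.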
ALDH1A1 inh – qHTS Assay for Inhibitors of Aldehyde Dehydrogenase 1 (ALDH1A1). Purified ALDH1A1, NADH fluorescence, propionaldehyde substrate. Potency, µM (highest dose often 75.3 µM), usual class: inhibitors. 220,000 compounds, 7.3% hits. Aldehyde dehydrogenase 1A1 (Homo sapiens), P00352
Each line names hits and unclear results; the compound was inactive in the other large screens; ! = a repeat was not active. Unless noted, calls follow the shape of the dose curve; as a rule, active = well fitted inhibition curve with a large enough effect (not every such curve was filed as active); inconclusive = small, poorly fitted or top-dose-only effect, or another doubt; inactive = no such curve, though single readings can be large or run the other way.

CN(C)Cc1ccccc1-c1cncnc1NCc1cccnc1	none (no result: IMPase inh, PNC assembly inh)
CCOc1ccc(Cc2onc3c2C(=O)CC(C)(C)C3)cc1OCC	ALDH1A1 inh 8.9µM (no result: IMPase inh, HPGD inh, PNC assembly inh)
C[C@]12C[C@@](C)(C=C1/C=C/c1ccc(F)cc1)C(=O)C[C@H]2c1ccc(F)cc1	none (no result: IMPase inh, PNC assembly inh)
Cc1nc2ccccn2c1C(=O)NCc1cccnc1	PNC assembly inh -85
CCOc1cc(/C=N/O)cc(Br)c1OCC(=O)NCc1ccccc1	HPGD inh 18µM, ALDH1A1 inh inconclusive (no result: IMPase inh)
N#C/C(=C\c1ccc(-c2ccccc2[N+](=O)[O-])o1)C(N)=O	none (no result: IMPase Li inh, IMPase inh, HPGD inh, PNC assembly inh)
Cn1c(=O)n(C)c2cc(NS(=O)(=O)c3ccc(C(C)(C)C)cc3)c(NCc3ccccc3)cc21	none (no result: IMPase Li inh, HPGD inh, PNC assembly inh, ALDH1A1 inh)
O=C(c1cc2nc(-c3ccc(F)cc3)cc(C(F)(F)F)n2n1)N1CCCCC1c1cccnc1 (centres undefined)	ALDH1A1 inh 14µM (no result: IMPase inh, HPGD inh, PNC assembly inh)
CCn1nnnc1SCC(=O)Nc1cccc(NC(C)=O)c1	none
O=C(Cn1cc(C(=O)C2CC2)c2ccccc21)Nc1ccc(Br)cc1	none (no result: IMPase Li inh, HPGD inh, PNC assembly inh, ALDH1A1 inh)
COC(=O)C(Cc1ccccc1)NC(=S)NC(=O)c1ccccc1 (centres undefined)	ALDH1A1 inh 8.91µM (no result: IMPase inh, HPGD inh, PNC assembly inh)
O=C(C1=C(O)C(=O)N(CCN2CCOCC2)C1c1ccncc1)c1ccco1 (centres undefined)	ALDH1A1 inh inconclusive
COc1cccc(Oc2nnnn2-c2ccccc2)c1	ALDH1A1 inh inconclusive (no result: IMPase Li inh, HPGD inh)
CC1CCCCN1C(=O)CCS(=O)(=O)c1cccc2nonc12 (centres undefined)	ALDH1A1 inh inconclusive (no result: IMPase inh, HPGD inh, PNC assembly inh)
Cc1cc(C)cc(-n2c(C)cc(C=C(C#N)C#N)c2C)c1	IMPase Li inh 10µM
CCn1c(=O)cc(SCC(=O)N2CCC(C)CC2)c2ccccc21	HPGD inh 5µM, ALDH1A1 inh 20µM
Cc1cccc(-c2nc3ccccc3c(=O)n2NC(=S)N(C)C)c1	IMPase inh inconclusive, HPGD inh 15.8µM, ALDH1A1 inh 8.91µM
COc1ccc(NC(=O)N2CCCC3(CCN(C(=O)c4cccc(F)c4)CC3)C2)cc1	ALDH1A1 inh inconclusive (no result: IMPase inh, PNC assembly inh)
COc1ccccc1OCC(=O)Nc1cccc(-c2nnc(-c3ccco3)o2)c1	ALDH1A1 inh inconclusive (no result: IMPase inh, HPGD inh, PNC assembly inh)
O=C(CN1C(=O)C2CC=CCC2C1=O)Nc1ccc(S(=O)(=O)N2CCOCC2)cc1 (centres undefined)	none (no result: IMPase inh, HPGD inh, PNC assembly inh)
O=C1OCCN1CCNCc1cn(-c2ccc(F)cc2)nc1-c1ccccc1Cl	ALDH1A1 inh inconclusive (no result: IMPase inh, HPGD inh, PNC assembly inh)
C=CCNC(=O)c1ccc(-c2nc(-c3ccc(Cl)cc3Cl)cs2)cc1	HPGD inh 4µM
O=C(O)c1c[nH]c2cc(OCc3ccccc3)ccc2c1=O	HPGD inh inconclusive, ALDH1A1 inh inconclusive (no result: IMPase inh, PNC assembly inh)
Cc1ccc(-c2noc(CN3CCN(c4ccccc4F)CC3)n2)cc1	PNC assembly inh inconclusive, ALDH1A1 inh 11µM
O=C(NCCCn1ccnc1)Nc1cccc2ccccc12	PNC assembly inh -100
Cc1ccnc(Sc2ccc([N+](=O)[O-])cc2[N+](=O)[O-])n1	ALDH1A1 inh inconclusive
O=C(CN1C(=O)S/C(=C\C=C\c2ccccc2)C1=O)Nc1cccc(O)c1	ALDH1A1 inh 32µM
CCOc1ccc(-c2cc(CCCC(=O)N3CCN(c4ccc(OC)cc4)CC3)no2)cc1	ALDH1A1 inh 20µM
COc1ccc(CNC(=O)c2csnn2)cc1	ALDH1A1 inh 25µM
COc1cccc(C(c2c(C)[nH]n(-c3ccccc3)c2=O)c2c(C)[nH]n(-c3ccccc3)c2=O)c1OC	HPGD inh 22µM, ALDH1A1 inh 3.5µM (no result: IMPase inh)
CN(C)CCNC(=O)c1sc2cccc(F)c2c1Cl	ALDH1A1 inh 14µM (no result: IMPase inh, HPGD inh, PNC assembly inh)
CCNC(=S)N/N=C/c1sccc1C	none (no result: IMPase inh, HPGD inh, PNC assembly inh)
O=C(Nc1ccc2c(c1)OCO2)Nc1ccc2c(c1)OCO2	none (no result: IMPase inh, HPGD inh, PNC assembly inh)
Cn1cc(-c2nc3cncnc3n(CCN)c2=O)c2ccccc21	ALDH1A1 inh inconclusive (no result: IMPase inh, HPGD inh, PNC assembly inh)
CC1=CC(C)(C)N(S(=O)(=O)c2ccc(C)cc2)c2ccc(C)cc21	PNC assembly inh -90
COc1ccc(C(=O)N[C@H](C(=O)OCC(=O)NC(=O)c2cccn2C)C(C)C)cc1	none
Cc1ccc(Cl)cc1N	none (no result: IMPase inh, PNC assembly inh)
CCc1ccc(NC(=O)CN2C(=O)c3cccc4cccc2c34)cc1	none (no result: IMPase Li inh, HPGD inh, PNC assembly inh, ALDH1A1 inh)
CCOC(=O)C1=C(C)N=c2s/c(=C\c3cccn3C)c(=O)n2C1c1cccc(OC)c1OC (centres undefined)	PNC assembly inh inconclusive
CC(=O)Nc1ccc(S(=O)(=O)N2CCc3nc(-c4ccccc4)c4c(c3C2)CO[C@@H](C)C4)cc1	none (no result: IMPase inh, PNC assembly inh)
Cc1cccc(C)c1NC(=S)NC(=O)c1ccc(Br)o1	ALDH1A1 inh inconclusive (no result: IMPase inh, HPGD inh, PNC assembly inh)
O=C(C(Cl)Cl)N1c2ccccc2OCC1c1ccccc1 (centres undefined)	PNC assembly inh inconclusive, ALDH1A1 inh 1.3µM
